# In PubChem BioAssay AID588342 (National Center for Advancing Translational Sciences (NCATS), 2011):
# Out of some 360,000 compounds screened, about 25,000 (6.9%) were called active. Entries that show only a call come without a potency. About 9% were inconclusive and are not listed. Calls come from the whole dose curve; as a rule, active = well fitted inhibition curve with a large enough effect; inconclusive = small, poorly fitted or top-dose-only effect; inactive = flat fitted curve, though single readings scatter. For the sample, actives were picked, then their nearest neighbours and some compounds at random.
# Target: Luciferin 4-monooxygenase (Photinus pyralis) (UniProt P08659)
# Sequence (P08659 whole entry, looked up): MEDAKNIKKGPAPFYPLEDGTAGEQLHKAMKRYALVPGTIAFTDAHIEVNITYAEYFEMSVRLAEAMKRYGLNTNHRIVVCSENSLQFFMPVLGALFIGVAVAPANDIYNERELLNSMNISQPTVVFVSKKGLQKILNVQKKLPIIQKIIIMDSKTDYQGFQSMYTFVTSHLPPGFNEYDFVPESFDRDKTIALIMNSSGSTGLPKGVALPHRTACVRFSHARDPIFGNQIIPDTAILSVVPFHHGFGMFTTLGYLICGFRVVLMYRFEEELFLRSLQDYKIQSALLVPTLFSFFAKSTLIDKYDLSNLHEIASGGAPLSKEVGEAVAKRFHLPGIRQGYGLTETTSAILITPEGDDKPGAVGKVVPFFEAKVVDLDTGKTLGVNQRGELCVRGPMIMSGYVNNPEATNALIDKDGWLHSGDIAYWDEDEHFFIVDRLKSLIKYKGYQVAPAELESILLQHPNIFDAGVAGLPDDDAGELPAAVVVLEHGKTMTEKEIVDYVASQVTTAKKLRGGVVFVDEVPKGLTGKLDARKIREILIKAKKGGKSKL
# Assay: qHTS profiling assay for firefly luciferase inhibitor/activator using purifed enzyme and Km concentrations of substrates (counterscreen for miR-21 project); note: nearly all actives have a fitted effect of over 55% in size
# Details: purified FLuc, luminescence inhibition; series mostly up to 57.5 µM
# Method in brief: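 Purified P. pyralis luciferase, 10 nM final, with Km-level 10 uM D-luciferin and 10 uM ATP in 50 mM Tris acetate pH 7.5, 10 mM Mg acetate, 0.01% Tween-20, 0.05% BSA; 6-point qHTS titration about 60 µM downward; luminescence read.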
# Potency is the fitted concentration of half-maximal effect.
row,SMILES,Potency
1,Fc1ccc(CSc2nnc(-c3cc4c(s3)-c3ccccc3CC4)o2)cc1,inactive
2,COc1ccccc1OCCNC(=O)CCNC(=O)c1ccccc1Cl,inactive
3,COc1cccc(/C=N/Nc2ncc(C(F)(F)F)cc2Cl)c1O,inactive
4,COc1ccc(NC(=O)COC(=O)c2ccncc2)c(OC)c1,inactive
5,O=C(c1cc(-c2ccc(O)cc2)on1)N1CCCc2ccccc21,16.9 µM (active)
6,Oc1ccc(/C=N/NC2=NCCCCC2)c(O)c1,13.5 µM (active)
7,CCOCCCNC(=O)c1ccc2nc(CCc3ccccc3)oc2c1,inactive
8,C=CCC1(CC=C)CCCN1C(=O)c1cc(COc2ccc(-n3cncn3)cc2)on1,inactive
9,Cc1ccc(NC(=O)CN2C(=O)CC(C)Sc3ccccc32)c(C)c1 (stereo not drawn),inactive
10,CC(C)(C)Nc1c(-c2cccs2)nc2ccccn12,inactive
11,O=C(Cc1cccs1)N(CC1CCCO1)C1(C(=O)NC2CCCCC2)CCCCC1 (stereo not drawn),inactive
12,CCCCN(CC)CCNC(=O)CCNC(=O)Cn1ccc2ccccc2c1=O,inactive
13,C/C(=N\NC(=O)CSc1nc2ccccc2c(=O)n1-c1ccccc1C)c1cccs1,inactive
14,CC(=O)Nc1ccc(NC(=O)CSc2nnc(C3CC3)n2-c2ccccc2)cc1,inactive
15,COc1ccc(/C=C2\SC(=O)N(CCC(=O)NCCCn3ccnc3)C2=O)cc1,13.5 µM (active)
16,COC(=O)CC1Oc2ccccc2-n2cc(-c3ccccc3)nc21 (stereo not drawn),inactive
17,Cc1ccccc1N1CCN(Cc2nc(Cc3ccccc3F)no2)CC1,inactive
18,CCOC(=O)c1c(-c2ccc(OC)cc2)oc2ccc(OCc3ccc(C(=O)OC)cc3)cc12,inactive
19,COc1ccccc1C1=CC(=O)C[C@H](c2ccc(F)cc2)C1,inactive
20,O=C(c1ccc2ccccc2n1)N1CCN(c2ccccc2Cl)CC1,16.9 µM (active)
21,c1c2c(cc3sc(N4CCCCC4)nc13)OCCO2,0.213 µM (active)
22,O=C(CCn1c(=O)oc2ccccc21)Nc1ccon1,inactive
23,Cc1cc(Br)ccc1SCC(=O)OCC(=O)NCc1ccc2c(c1)OCO2,inactive
24,CC(O)c1cccc(NC(=O)Cc2cccc3ccccc23)c1 (stereo not drawn),inactive
25,COc1ccc(CCNC(=O)CCCn2c(=O)c3ccccc3n(Cc3ccc(C)cc3)c2=O)cc1OC,inactive
26,Cc1c(C(=O)Nc2cccc(Cl)c2)oc2ccc(S(=O)(=O)N3CCOCC3)cc12,inactive

row,SMILES,Potency
1,CCc1ccc(CN(C)C(=O)CCc2nnc(-c3ccc(-c4ccccc4)cc3)o2)nc1,13.5 µM (active)
2,O=C(/C=C/c1ccc(Cl)cc1)NCCCn1ccnc1,inactive
3,O=C(Nc1cccc(F)c1)NC1CCCCCCC1,15.1 µM (active)
4,COc1ccc(Cl)cc1NC(=O)CSc1nc(-c2cccs2)cc(C(F)(F)F)n1,inactive
5,CC1CCCN(CC(O)COc2ccc3c(c2)OCO3)C1 (stereo not drawn),inactive
6,Cc1occc1C(=O)Nc1cccc(Cn2cccn2)c1,inactive
7,Cc1ccc2nc(COc3cccc(NC(=O)Nc4ccc(C)c(Cl)c4)c3)cc(=O)n2c1,inactive
8,O=C(Nc1ccc(OC(F)(F)F)cc1)C1CCCN(S(=O)(=O)c2ccc(Br)s2)C1 (stereo not drawn),inactive
9,Cc1c(NC(=O)c2cc(=O)c3ccccc3o2)c(=O)n(-c2ccccc2)n1C,inactive
10,COc1cccc(NC(=O)N(Cc2cn(C)c3ccccc23)C2CCCCCC2)c1,inactive
11,Cc1ccc(NC(=O)c2cc(-c3ccccc3O)n[nH]2)cc1C,inactive
12,O=C(NNC(=O)c1ccco1)Nc1ccccc1,inactive
13,C/C(=N/NC(=O)c1ccncc1)c1ccc2c(c1)OCO2,inactive
14,COc1ccccc1-c1noc(CSc2nc(C)cc(=O)[nH]2)n1,inactive
15,COc1cccc(C(=O)NC2(C(F)(F)F)C(=O)Nc3c2c(=O)[nH]c(=O)n3-c2ccc(C)cc2)c1 (stereo not drawn),inactive
16,Cc1nn2c(=O)cc(COC(=O)CNC(=O)c3ccc(F)cc3)nc2s1,inactive
17,CN(C)c1ccnc(Nc2ccc(F)cc2)c1C#N,inactive
18,O=[N+]([O-])/C=C/c1ccc2c(ccn2Cc2ccccc2)c1,13.5 µM (active)
19,Cc1ccc(C)c(N2CCN(C(=O)C3CCC(CNS(=O)(=O)c4cccs4)CC3)CC2)c1 (stereo not drawn),inactive
20,Cc1ccc(S(=O)(=O)N(NC2=NS(=O)(=O)c3ccccc32)C(=O)c2ccccc2)cc1,inactive
21,O=C(NC1CC(=O)N(c2ccc(F)cc2)C1)c1cccs1 (stereo not drawn),inactive
22,CC(NCC(=O)Nc1ccccc1C(=O)NC1CC1)c1ccccc1Cl (stereo not drawn),inactive
23,COc1ccc(C(=O)Nc2ccc(CN3CCOCC3)cc2)cc1,12 µM (active)
24,COc1ccc(OC)c(NC(=O)C2CCN(S(=O)(=O)c3ccc(C)cc3)CC2)c1,inactive
25,COc1ccc(NC(=O)c2cn(-c3ccccc3)nc2SC)cc1,15.1 µM (active)
26,Cc1ccc(C(=O)Nc2ccc(NC(=O)c3cccs3)cc2)c(C)c1,inactive

row,SMILES,Potency
1,Brc1ccccc1C1N=C(c2ccccc2)NO1 (stereo not drawn),19 µM (active)
2,Cc1cccc(NC(=O)C2CC(=O)OC23CCCC3)c1 (stereo not drawn),inactive
3,COc1ccc(-c2csc(Nc3ccc(O)cc3)n2)cc1,1.35 µM (active)
4,Cc1cccc(NS(=O)(=O)c2ccc(-c3cnc(C4CC4)o3)cc2)c1,inactive
5,Cn1cc(-c2ccccc2)cc(C#N)c1=O,inactive
6,O=C(Nc1cccc(S(=O)(=O)Nc2ccc(Cl)cc2)c1)c1ccc2c(c1)OCCO2,16.9 µM (active)
7,NS(=O)(=O)c1ccc2nc(NC(=O)COc3ccccc3)sc2c1,inactive
8,CCCNC(=O)c1ccc(Cn2c(SCC(N)=O)nc3ccccc3c2=O)cc1,inactive
9,CCOC(=O)c1c(N)c(C#N)nn1-c1ccccc1C(=O)OC,inactive
10,Cc1ccc2c(=O)c(C(=O)c3cccc(Cl)c3)cn(CC(=O)NCc3ccccc3)c2n1,inactive
11,CC1C/C(=N/NC(=O)c2cccs2)CC(C)(C)C1 (stereo not drawn),inactive
12,O=C(Nc1cccc2cccnc12)c1cccc(Cl)c1,15.1 µM (active)
13,O=C(NNC(=O)c1ccc(-n2cncn2)c([N+](=O)[O-])c1)c1ccccc1,inactive
14,CCCc1ccc(OCC(O)CN2CCN(CCO)CC2)cc1 (stereo not drawn),inactive
15,Cc1ccc2c(Cl)c(C(=O)Nc3nn[nH]n3)sc2c1,16.9 µM (active)
16,COc1ccc(Cn2c(C(=O)O)c(CNCCc3cccs3)c3ccc(OC)cc32)cc1,inactive
17,O=C(/C=C/c1cccc([N+](=O)[O-])c1)N1CCN(Cc2ccccc2)CC1,inactive
18,O=C(NC1CCCC1)C(NS(=O)(=O)c1ccc(Br)s1)c1ccccc1 (stereo not drawn),inactive
19,Cn1c(=O)c2c(-c3ccccc3Br)n(Cc3ccccc3)cc2n(C)c1=O,inactive
20,O=C(COC(=O)CNC(=O)C1CCCCC1)Nc1cccc(F)c1,inactive
21,COc1ccc(N2CCN(C(=O)CCc3nc(-c4ccc(C)cc4)no3)CC2)cc1,inactive
22,O=C1N/C(=N\N=C\c2ccco2)SC1Cc1ccc(F)cc1 (stereo not drawn),inactive
23,CCOC(=O)c1cc2cc3ccccc3cc2oc1=O,9.53 µM (active)
24,CC(=O)Nc1ccc(NC(=O)C2CCCN(S(=O)(=O)c3ccc4c(c3)CCCC(=O)N4)C2)cc1 (stereo not drawn),inactive
25,O=C(Cn1nnc(-c2ccccc2)n1)NC(=O)NC1CCCC1,inactive
26,O=C(CCN1C(=O)C2C3CCC(C3)C2C1=O)Nc1ccc(Cl)cc1Cl (stereo not drawn),inactive

row,SMILES,Potency
1,Cc1ccc(S(=O)(=O)NCCC(=O)NC2CCN(Cc3ccccc3)CC2)cc1,inactive
2,Cc1ccc(NC(=O)C2CCCN2S(=O)(=O)c2cccc3cccnc23)c(C)c1 (stereo not drawn),inactive
3,CCC(=O)OCCNc1nc(-c2ccccc2)nc2ccccc12,inactive
4,COc1ccc(C(=O)Nc2onc3c2CCCC3)cc1,0.601 µM (active)
5,CCc1nc2sc3c(Cl)ncnc3c2c2c1CCCC2,inactive
6,COC(=O)c1ccc(NC(=O)C(C)N2C(=O)c3ccccc3C2=O)cc1 (stereo not drawn),inactive
7,CCCC(=O)Nc1cc(C(=O)NCc2ccc(OC)cc2)ccc1S(=O)(=O)c1ccc(Cl)cc1,inactive
8,CCCCOc1ccc(C(=O)N2CC(=O)Nc3ccc(Br)cc3C2c2ccc(F)cc2)cc1 (stereo not drawn),inactive
9,COc1cc(C(=O)NCC(c2ccco2)N2CCCC2)ccc1OCc1ccccc1 (stereo not drawn),inactive
10,COc1ccc(Nc2cc(=O)oc3ccccc23)cc1,inactive
11,FC(F)(F)Oc1ccc(-c2cn3cccnc3n2)cc1,6.01 µM (active)
12,CCOc1ccc(-c2n[nH]c3c2C(c2ccccc2OC)N(c2ccc(Br)cc2)C3=O)cc1 (stereo not drawn),inactive
13,Cc1ccc(C(=O)OCc2nc(N)nc(Nc3ccccc3C)n2)cc1,inactive
14,COc1ccc(C(=O)CSc2nccc(=O)[nH]2)cc1,inactive
15,c1cnc(N2CCN(c3ccc4ccccc4n3)CC2)nc1,5.36 µM (active)
16,CCCc1cc(=S)n2c([nH]c3ccccc32)c1C#N,19 µM (active)
17,COc1ccccc1OCCNc1cc(N2CCOCC2)ccc1[N+](=O)[O-],15.1 µM (active)
18,COC(=O)c1cnc(N2CCN(c3ccccc3OC)CC2)c2ccccc12,inactive
19,COc1ccc(C(=O)NC2CCN(C(=O)Nc3ccc(F)cc3)CC2)cc1,inactive
20,O=S(=O)(c1ccc(SCc2ccc(Br)cc2)nc1)N1CCOCC1,inactive
21,Cc1nc(NC(=O)c2cccc(Cl)c2)sc1-c1csc(Nc2cccc(Cl)c2)n1,inactive
22,CC(=O)Nc1ccc(SC[C@H](Cc2ccccc2)N2CC[C@@H](C)CCC2=O)cc1,inactive
23,CCC1(CC)NC(=O)N(Cc2nc3ccccc3s2)C1=O,inactive
24,CCOc1ccc(S(=O)(=O)Nc2nc3cc(OC)ccc3s2)cc1,inactive
25,COc1ccc(-c2csc(-c3c(N)c(C(=O)c4ccc(OC)c(OC)c4)n4ccccc34)n2)cc1,inactive
